Shown are actives, neighbours in structure and some others; about 4.1% of the full set was active somewhere.
Mdm2 MdmX PPI: inhibitors of human Mdm2-MdmX association, primary screen, cell-based, luminescence, split luciferase, SaOS-2, uHTS; Protein Mdm4 (Homo sapiens) + E3 ubiquitin-protein ligase Mdm2 (Homo sapiens), …; SaOS-2 split-luciferase Mdm2/MdmX complementation; inhibition, % at 8 µM; 3% of 330,000 active; AID 485346, 2010;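 active means inhibition of at least 50% at 8 µM in the primary screen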
Target sequence (O15151 whole entry, looked up): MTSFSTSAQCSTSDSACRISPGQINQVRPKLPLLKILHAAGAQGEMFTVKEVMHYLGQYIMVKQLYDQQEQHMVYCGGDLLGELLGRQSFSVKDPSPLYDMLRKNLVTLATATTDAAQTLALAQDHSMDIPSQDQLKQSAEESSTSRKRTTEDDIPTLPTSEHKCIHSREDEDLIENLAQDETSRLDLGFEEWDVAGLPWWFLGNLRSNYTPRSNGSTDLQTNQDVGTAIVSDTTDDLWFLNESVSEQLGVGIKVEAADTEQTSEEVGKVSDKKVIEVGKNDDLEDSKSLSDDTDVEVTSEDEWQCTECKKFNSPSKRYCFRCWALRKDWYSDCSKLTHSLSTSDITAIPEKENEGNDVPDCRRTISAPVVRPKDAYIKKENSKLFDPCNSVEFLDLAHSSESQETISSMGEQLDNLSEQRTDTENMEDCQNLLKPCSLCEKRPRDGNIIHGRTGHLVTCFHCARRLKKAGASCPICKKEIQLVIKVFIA
Target sequence (Q00987 whole entry, looked up): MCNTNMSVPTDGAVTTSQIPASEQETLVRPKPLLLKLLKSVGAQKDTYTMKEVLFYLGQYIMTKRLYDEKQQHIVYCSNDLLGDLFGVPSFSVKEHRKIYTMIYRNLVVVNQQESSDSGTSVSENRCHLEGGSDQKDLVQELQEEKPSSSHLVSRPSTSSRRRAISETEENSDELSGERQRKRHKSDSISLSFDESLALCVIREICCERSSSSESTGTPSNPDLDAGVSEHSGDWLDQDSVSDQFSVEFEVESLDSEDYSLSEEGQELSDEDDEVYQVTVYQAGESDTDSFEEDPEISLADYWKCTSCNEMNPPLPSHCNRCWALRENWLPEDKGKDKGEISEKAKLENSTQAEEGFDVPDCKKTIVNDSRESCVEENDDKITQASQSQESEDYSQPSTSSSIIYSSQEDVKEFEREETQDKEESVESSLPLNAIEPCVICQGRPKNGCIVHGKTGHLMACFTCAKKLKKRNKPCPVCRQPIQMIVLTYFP
Jurkat NFkB inh: inhibitors of induced NF-kB luciferase reporter, primary screen, TCR NF-kB activation inhibitor project, cell-based, luminescence, uHTS; inhibition, % at 4 µM; AID 435003, 2010; Jurkat, PMA/ionomycin-induced NF-kB luciferase reporter; 0.53% of 330,000 active; in the data active means inhibition above about 50%
aSyn UTR inh: MLPCN primary screen, SNCA 5' untranslated region. 0.82% of 300,000 active. inhibition, % (tested at 7.5 µM). AID 1813, 2009. alpha-synuclein 5'UTR reporter, inhibitor activity; in the data active means inhibition above about 60%;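 further: H4 neuroglioblastoma cells stably carrying SNCA 5'UTR luciferase fusion; 0% = DMSO wells and 100% = positive control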
697 NFkB inh: inhibitors of PMA/ionomycin-induced NF-kB reporter, 697 cells, primary screen, B-cell NF-kB inhibitor project, cell-based, luminescence, uHTS | 0.33% of 330,000 active | 697 B-cell NF-kB luciferase reporter, 16 h | inhibition, % at 4 µM; in the data active means inhibition above about 35%
Gli-Sufu block: Gli-Sufu pathway antagonists, primary screen, luciferase luminescence, Sufu-KO-LIGHT cells, uHTS; Sufu-KO-LIGHT fibroblasts, Gli luciferase reporter luminescence; inhibition, % at 5 µM; 0.74% of 340,000 active; AID 588413, 2011;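 active means inhibition above about 55%, limit read from the data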;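 further: 0% = DMSO-treated cells and 100% = wells with medium but no cells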
KLF5 inh: KLF5 expression inhibitors, primary screen, DLD-1 cells, luminescence. DLD-1 KLF5 promoter-luciferase reporter. inhibition, % at 5 µM. 0.23% of 290,000 active. AID 1700, 2009;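 active means inhibition above a per-plate limit of that plate's mean compound inhibition plus 3 SD, cut at about 60% in these data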;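 further: 0% = DMSO wells and 100% = LY294002 at 200 µM; higher means less KLF5 promoter-driven luciferase light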
* = called active by the depositor; · = not tested or not shown.

SMILES	Mdm2 MdmX PPI	Jurkat NFkB inh	aSyn UTR inh	697 NFkB inh	Gli-Sufu block	KLF5 inh
N#Cc1cnn2c1nc(N1CCCCC1)c1ccccc12	47	16	64*	27	-5	7
CN(C)Cc1ccccc1Sc1ccc2c(c1)CCCC2	20	-3	104*	-30	7	·
CC(NC(=O)Nc1ccccc1F)C(C)(C)C (stereo not given)	0	2	4	6	-3	-7
CCCc1n[nH]c2c1/C(=N/O)CC(c1ccccc1)C2 (stereo not given)	1	-9	69*	7	-6	8
CC(=O)c1c(C)[nH]c(C(=O)Nc2nc(C)cs2)c1C	15	-50	86*	-70	-23	19
C=C1[C@@H](C)C2[C@H](Cc3ccccc3)NC(=O)[C@]23OC(=O)CC[C@H](O)CCC[C@H](C)C/C=C/[C@H]3[C@@H]1O (stereo not given in full)	·	·	80*	·	·	·
COc1ccc(-c2nn(-c3ccccc3)cc2C(=O)NC2CCC(C)CC2)cc1 (stereo not given)	28	0	-28	4	-10	·
Cc1ccc(N2CCN(C(=O)NC3CCCCC3)CC2C)cc1 (stereo not given)	4	3	-11	13	-14	-4
CC(=NNC(=S)N1CCN(C2CCCCCC2)CC1)c1ccccn1	·	·	·	·	65*	·
CCC(C)NS(=O)(=O)c1ccc(NC(=O)c2cccs2)cc1 (stereo not given)	18	3	-35	3	2	2
COc1ccc(C(=O)c2ccc(N(C)C)cc2)c2ccccc12	40	33	74*	-30	42	60
Cc1ccc(-c2cc(-c3ccc(F)cc3)nc(N)c2C#N)o1	-10	-3	63*	-16	-17	-25
CCOC(=O)c1cnn2c(C(F)(F)F)cc(-c3ccccc3)nc12	21	13	2	5	0	-28
Cc1ccc(OCCn2c(NC(=O)c3ccco3)nc3ccccc32)cc1	42	-2	67*	18	-3	-16
c1ccc(CN2CCN(c3ncnc4c3[nH]c3ccccc34)CC2)cc1	32	22	19	-25	62*	5
COc1cc([N+](=O)[O-])ccc1NC(=O)CCS(=O)(=O)c1ccc2c(c1)n(C)c(=O)c(=O)n2C	-3	7	-12	-4	19	-3
COc1cc(C(=O)NC(=S)NNC(=O)c2cnccn2)cc(OC)c1OC	49	1	79*	28	4	18
O=C(CCCN1C(=O)/C(=C/c2ccc3c(c2)OCO3)SC1=S)Nc1cccc(C(=O)O)c1	43	14	73*	18	24	-36
CCC(=O)Nc1nc2ccccc2n1Cc1ccc(C)cc1	38	-9	77*	-15	2	-14
CCc1c(C)nc(SCc2ccccn2)[nH]c1=O	24	-4	-13	12	4	-31
Brc1ccc(-c2cn3nc4c(nc3n2)CCCC4)cc1	22	-115	93*	-138	-56	-103
Cc1ccccc1C(=O)/C(C#N)=N/Nc1c(C)n(C)n(-c2ccccc2)c1=O	·	·	79*	·	17	30
Cc1cc(C(=O)CSc2nnnn2-c2ccccc2)c(C)n1CCc1ccccc1	26	15	12	-6	0	-3
Cc1ccc(-c2nn(CC(=O)NN3CCOCC3)c(=O)c3ccccc23)cc1	12	4	-28	-8	5	-10
c1ccc(-c2nnc(-c3ccccc3)o2)cc1	-37	-114	-96	-131	-73	-108
SMILES	Mdm2 MdmX PPI	Jurkat NFkB inh	aSyn UTR inh	697 NFkB inh	Gli-Sufu block	KLF5 inh
Cc1cc(=O)[nH]c(NN=Cc2cc(Br)ccc2O)n1	·	·	·	·	76*	·
O=c1nc(N2CCCC2)nc(N2CCCC2)[nH]1	-4	2	-11	17	-7	-11
CCCCCOc1ccc(Br)cc1CSC(=N)N	·	·	28	·	66*	25
COc1cccc(/C=C2/SC(=S)N(CC(=O)NNC(=O)c3ccccc3O)C2=O)c1	-30	-15	-9	-2	-21	20
O=C(Nc1ccc(N2CCN(C(=O)c3ccc(Cl)cc3)CC2)cc1)c1ccc([N+](=O)[O-])o1	·	·	120*	·	35	-28
CC(=NNC(=S)N1CCN(c2ccccn2)CC1)c1nccs1	·	·	·	·	89*	·
CCOc1cc(/C=N\NC(N)=O)cc(Br)c1OC(C)C	32	-10	62*	-29	4	27
CCc1ccc(S(=O)(=O)N2CCN(C(=O)c3cccnc3)CC2)cc1	-1	2	1	3	2	-17
Cc1sc2cc3c(c(C(=O)c4ccccc4)[n+]2c1C)-c1cccc2cccc-3c12	·	·	37	·	70*	-1
Cc1csc(NC(=O)c2cn3ccccc3n2)n1	20	-2	82*	-36	-6	50
Cn1c2c(c(=O)[nH]c1=O)C(c1cccc(O)c1)C1=C(N2)c2ccccc2C1=O (stereo not given)	·	·	·	·	56*	2
CC1(c2ccccc2Cl)NC(=O)N(CC(=O)NCc2ccc3c(c2)OCO3)C1=O (stereo not given)	5	14	-9	-1	-8	-7
CC1(C)COC(c2cc([N+](=O)[O-])ccc2Cl)=N1	-9	14	-2	9	0	8
O=C1N=C(N2CCCCC2)S/C1=C\c1ccncc1	1	6	13	-13	5	-1
O=C(Cc1ccccc1)NNC(=S)NC(=O)c1cccs1	11	-7	75*	10	-5	1
CC(C)(C)c1ccc(-c2cn(-c3ccc(Br)cc3)c3[n+]2CCCS3)cc1	·	·	-8	·	93*	35
Cc1ccc(C(=O)NCc2ccccn2)cc1NC1=NC2CS(=O)(=O)CC2S1 (stereo not given)	25	-8	1	8	2	-5
CCOC(=O)C(=CNc1ccc(OC)cc1[N+](=O)[O-])C(=O)OCC	23	7	-15	23	2	-3
COc1ccc(N=Nc2n(C)c3ccccc3[n+]2C)cc1	·	·	103*	·	·	37
O=C(NCCN1CCOCC1)C(=O)NCC1OCCCN1S(=O)(=O)c1cc(F)ccc1F (stereo not given)	17	5	-5	10	19	-34
O=S(=O)(c1ccc(Cl)cc1)N1CCC(c2nc3ccccc3[nH]2)CC1	44	12	76*	8	-7	3
CC(=O)Nc1cc(OC(C)=O)c2nonc2c1OC(C)=O	48	21	·	6	-4	115*
N#Cc1cccc(C#N)c1Oc1ccc(S(=O)(=O)Nc2ccc(Cl)cc2)cc1	31	12	6	12	8	2
O=C(N/N=C/c1ccc([N+](=O)[O-])o1)c1ccc2c(c1)OCO2	29	8	94*	-14	43	-17
CCOc1ccc(-c2cc(CCCC(=O)Nc3cc(OC)ccc3OC)no2)cc1	-16	2	83*	32	13	-12
